Experimental data: PubChem BioAssay (Tox21)
Inconclusive results are not listed. The source made the active and inactive calls. Unless noted, calls come from the whole dose curve; as a rule, active = well fitted curve in the direction sought with a large enough effect in the repeat runs; inconclusive = weak or mixed curves; inactive = no such curve, though single readings can be large; an effect the other way counts as inactive or inconclusive.

Key:
[1] = A CellTox Green Cytotoxicity Assay to monitor cytotoxicity in HepG2 cells - 8 hour (AID 1224890); note: nearly all actives have a fitted effect of over 45% in size
Outline: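 Continuous culture of HepG2 cells with a membrane-impermeant DNA dye; rising fluorescence marks dead cells. Compound exposure lasted up to 40 h at 37 C, with reads every 8 h from 0 h.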

[2] = qHTS assay to identify small molecule antagonists of the estrogen receptor alpha (ER-alpha) signaling pathway using the BG1 cell line in the presence of 0.1 nM 17-beta-estradiol - cell viability counter screen (AID 1259241); note: nearly all actives have a fitted effect of over 40% in size
Outline: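 Estradiol-stimulated (0.1 nM) VM7Luc4E2 cells exposed to compounds 22 hr; viability measured by fluorescence of cleaved CellTiter-Fluor substrate after 30 min.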

[3] = qHTS assay to identify small molecule antagonists of the androgen receptor (AR) signaling pathway using the MDA cell line in the presence of 0.5 nM R1881 - cell viability counter screen (AID 1259242); note: nearly all actives have a fitted effect of over 45% in size
Outline: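 Fluorescence from CellTiter-Fluor, which reports protease activity of live cells, was read 30 min after reagent addition to MDA-kb2 cells that had been incubated 16 hr with compound and 0.5 nM R1881.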

[4] = biological target: Estrogen receptor (Homo sapiens) (UniProt P03372); experiment: qHTS assay to identify small molecule antagonists of the estrogen receptor alpha (ER-alpha) signaling pathway using the BG1 cell line in the presence of 0.1 nM 17-beta-estradiol (AID 1259244); note: nearly all actives have a fitted effect of over 50% in size
Chain of Estrogen receptor (Homo sapiens) (P03372 whole entry, looked up): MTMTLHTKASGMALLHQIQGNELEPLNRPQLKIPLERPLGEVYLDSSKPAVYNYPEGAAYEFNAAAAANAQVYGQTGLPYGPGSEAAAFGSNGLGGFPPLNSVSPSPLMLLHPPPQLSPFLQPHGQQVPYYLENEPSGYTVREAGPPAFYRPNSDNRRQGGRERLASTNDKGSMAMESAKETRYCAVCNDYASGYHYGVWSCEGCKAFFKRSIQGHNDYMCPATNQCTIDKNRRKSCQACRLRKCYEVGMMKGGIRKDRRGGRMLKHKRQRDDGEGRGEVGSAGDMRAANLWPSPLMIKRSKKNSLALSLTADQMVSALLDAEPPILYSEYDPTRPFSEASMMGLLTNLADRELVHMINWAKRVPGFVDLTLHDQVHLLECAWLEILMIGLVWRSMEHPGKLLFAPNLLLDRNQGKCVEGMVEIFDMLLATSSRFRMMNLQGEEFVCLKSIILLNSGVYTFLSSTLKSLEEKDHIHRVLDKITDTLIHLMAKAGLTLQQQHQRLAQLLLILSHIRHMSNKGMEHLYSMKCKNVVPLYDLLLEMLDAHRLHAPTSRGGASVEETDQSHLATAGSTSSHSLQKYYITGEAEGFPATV
Outline: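 Quantitative high-throughput screen in VM7Luc4E2 cells: compound plus 0.1 nM E2 (final), 22 h, 37C, 5% CO2; ONE-Glo added, 30 min room temperature, luminescence measured.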

[5] = qHTS assay to identify small molecule phospholipidosis (PLD) inducers (AID 1259344; active = well fitted curve in the direction sought with a large enough effect; an effect the other way counts as inactive or inconclusive)
Outline: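 Quantitative HTS in HepG2: compound plus LipidTOX Red dye for 24 h, paraformaldehyde fixation with Hoechst 33342, widefield high-content imaging; amiodarone as positive and DMSO as negative control.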

[6] = qHTS assay to identify small molecule HDAC inhibitors (AID 1259364); note: top concentration of the series differs between compounds; nearly all actives have a fitted effect of over 45% in size
Outline: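 Endogenous HDAC class I/II activity was measured in wild-type HCT-116 cells by HDAC-Glo luminescence after 2 h compound treatment.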

[7] = qHTS assay to identify small molecule HDAC inhibitors - cell viability counter screen (AID 1259365); note: series mostly up to about 92 µM; nearly all actives have a fitted effect of over 50% in size
Outline: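 After overnight seeding at 1,500 cells per well, wild-type HCT-116 cultures took up compounds in DMSO for 2hr at 37 C. Viable cell content came from luminescence with CellTiter-Glo.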

[8] = qHTS assay to identify small molecule agonists of the sonic hedgehog signaling (Shh) pathway - cell viability counter screen (AID 1259366); note: nearly all actives have a fitted effect of over 50% in size
Outline: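 Same-well cytotoxicity read. Gli1-Luc reporter 3T3 cells; compounds 24hr, 37C/5% CO2; CellTiter-Fluor fluorescence.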

[9] = qHTS assay to identify small molecule antagonists of the sonic hedgehog signaling (Shh) pathway - cell viability counter screen (AID 1259367); note: nearly all actives have a fitted effect of over 55% in size
Outline: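 Seed 3T3 Gli1-Luc cells at 2,000 per well; incubate 4 hr; add compound in DMSO, then conditioned medium; incubate at 37C with 5% CO2; add CellTiter-Fluor after 23 hr; read fluorescence 1 hr later.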

[10] = biological target: Androgen receptor (Homo sapiens) (UniProt P10275); experiment: qHTS assay to identify small molecule antagonists of the androgen receptor (AR) signaling pathway using the MDA cell line in the presence of 0.5 nM R1881 (AID 1259243); note: nearly all actives have a fitted effect of over 50% in size
Chain of Androgen receptor (Homo sapiens) (P10275 whole entry, looked up): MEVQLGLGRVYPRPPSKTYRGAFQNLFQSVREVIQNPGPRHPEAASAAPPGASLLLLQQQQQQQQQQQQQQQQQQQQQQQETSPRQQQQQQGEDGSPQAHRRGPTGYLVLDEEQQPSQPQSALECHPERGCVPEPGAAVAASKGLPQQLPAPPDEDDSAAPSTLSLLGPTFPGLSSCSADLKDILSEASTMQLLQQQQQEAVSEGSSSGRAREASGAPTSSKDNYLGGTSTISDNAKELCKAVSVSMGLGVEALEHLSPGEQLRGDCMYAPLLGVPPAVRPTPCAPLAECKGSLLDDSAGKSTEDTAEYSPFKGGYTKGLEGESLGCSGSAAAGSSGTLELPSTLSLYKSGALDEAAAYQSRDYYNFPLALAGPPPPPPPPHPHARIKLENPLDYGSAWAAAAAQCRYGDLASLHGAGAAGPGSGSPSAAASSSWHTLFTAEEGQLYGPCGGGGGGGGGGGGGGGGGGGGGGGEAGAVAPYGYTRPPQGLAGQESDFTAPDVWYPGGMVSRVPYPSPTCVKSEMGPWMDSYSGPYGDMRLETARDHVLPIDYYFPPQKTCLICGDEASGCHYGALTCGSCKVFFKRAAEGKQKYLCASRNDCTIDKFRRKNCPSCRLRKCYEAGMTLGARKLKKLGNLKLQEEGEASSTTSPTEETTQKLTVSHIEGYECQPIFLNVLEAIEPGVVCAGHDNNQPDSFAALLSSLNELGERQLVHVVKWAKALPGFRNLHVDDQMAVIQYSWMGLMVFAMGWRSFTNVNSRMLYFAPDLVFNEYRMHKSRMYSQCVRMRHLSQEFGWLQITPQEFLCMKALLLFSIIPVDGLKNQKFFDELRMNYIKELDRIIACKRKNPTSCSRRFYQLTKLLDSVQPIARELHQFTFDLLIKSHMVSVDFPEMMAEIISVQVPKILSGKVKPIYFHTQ
Outline: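 Inhibition of R1881 (0.5 nM final) induced reporter signal was measured in human MDA-kb2 cells; note the MMTV promoter also responds to GR. Exposure lasted 16 hr at 37C.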

Measured: Potency

COCCOC(=O)C1=C(C)NC(C)=C(C(=O)OC(C)C)C1c1cccc([N+](=O)[O-])c1 (configuration not stated)
not listed: [9] | [10]
inactive: all other assays above

COc1ccc(-c2cc(=O)c3c(O)cc(O[C@@H]4O[C@H](CO[C@@H]5O[C@@H](C)[C@H](O)[C@@H](O)[C@H]5O)[C@@H](O)[C@H](O)[C@H]4O)cc3o2)cc1O
not listed: [10]
inactive: all other assays above

N#Cc1ccc(C(=O)O)cc1
not listed: [4] | [5]
inactive: all other assays above

COc1ccc(OC)c(Cl)c1
not listed: [4] | [5]
inactive: all other assays above

COP(=O)(OC)OC(c1ccc(Cl)cc1)P(=O)(OC)OC (configuration not stated)
not listed: [10]
inactive: all other assays above

COC(=O)c1ccccc1C(=O)c1ccc(OCCN2CCCCC2)cc1
not listed: [9] | [10]
inactive: all other assays above

C=COCCOCCOCCOC=C
not listed: [4] | [5]
inactive: all other assays above

NS(=O)(=O)c1cc2c(cc1Cl)CN(C1CCCCC1)C2=O
not listed: [4] | [5]
inactive: all other assays above

COc1cc(C(=S)N2CCOCC2)cc(OC)c1OC
not listed: [10]
inactive: all other assays above

CO[C@@H]1[C@@H](OC(N)=O)[C@@H](O)[C@H](Oc2ccc3c(O)c(NC(=O)c4ccc(O)c(CC=C(C)C)c4)c(=O)oc3c2C)OC1(C)C
not listed: [9] | [10]
inactive: all other assays above

CNS(=O)(=O)CCc1ccc2[nH]cc(C3CCN(C)CC3)c2c1
not listed: [10]
inactive: all other assays above

CCN1CCc2nc(N)oc2CC1
not listed: [10]
inactive: all other assays above

C#CC(C)N(C)C(=O)Nc1ccc(Cl)cc1 (configuration not stated)
not listed: [4] | [5] | [6]
inactive: all other assays above

NS(=O)(=O)c1ccc(NC(=O)CCC(=O)O)cc1
not listed: [10]
inactive: all other assays above

Cc1cc2cc3c(C)cc(=O)oc3c(C)c2o1
not listed: [10]
inactive: all other assays above

Cc1cccc(C)c1OCC(C)N (configuration not stated)
not listed: [10]
inactive: all other assays above

C[C@@H](O)[C@H]1C(=O)N2C(C(=O)O)=C(SCCN=CN)C[C@H]12
not listed: [6] | [9] | [10]
inactive: all other assays above
